Results taken from the supplement of paper PMC10849652.
About 7,900 targets were measured; listed, in parts, are those with a hit and a random draw of the rest. About 0.6% of all pairs of compound and target were hits.

Assays:
Experiment in all cases: log2 fold change, soluble protein after heating vs DMSO (PISA); higher = thermal stabilisation; K562 cells, 10 uM, 30 min; active = over 0.2 and 3.5 SD of the protein, either way, in both replicates (recomputed)
saracatinib = compound: CN1CCN(CCOc2cc(OC3CCOCC3)c3c(Nc4c(Cl)ccc5c4OCO5)ncnc3c2)CC1 [saracatinib]
Summary of the method: (§1)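 K562 cells at 2×10^6 cells/mL were exposed to 10 μM compound for 30 min, then aliquots were heated for 3 min across 48°C-58°C, pooled, and extracted in PBS containing 0.5% NP-40 at 4°C. The supernatant after 21,000xg for 90 min was taken as soluble protein and measured by TMTpro 16plex LC-MS/MS with channel sums equalised. Thermal stability is reported relative to control samples, with values from duplicates. Fold changes are given on a log2 scale.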

sotrastaurin = compound: CN1CCN(c2nc(C3=C(c4c[nH]c5ccccc45)C(=O)NC3=O)c3ccccc3n2)CC1 [sotrastaurin]
Summary of the method: as §1

alvocidib = compound: CN1CC[C@H](c2c(O)cc(O)c3c(=O)cc(-c4ccccc4Cl)oc23)[C@H](O)C1 [alvocidib]
Summary of the method: as §1

Tubastatin A = compound: CN1CCc2c(c3ccccc3n2Cc2ccc(C(=O)NO)cc2)C1 [Tubastatin A]
Summary of the method: as §1

[1] = compound: CNC(=O)C1=CC=CC=C1NC2=NC(=NC=C2Cl)NC3=C(C=C(C=C3)N4CCOCC4)OC
Summary of the method: as §1

defactinib = compound: CNC(=O)c1ccc(Nc2ncc(C(F)(F)F)c(NCc3nccnc3N(C)S(C)(=O)=O)n2)cc1 [defactinib]
Summary of the method: as §1

rucaparib = compound: CNCc1ccc(-c2[nH]c3cc(F)cc4c3c2CCNC4=O)cc1 [rucaparib]
Summary of the method: as §1

[2] = compound: CNc1nc(-c2ccc3c(N)n[nH]c3c2)cc(N2C[C@@H](C(=O)NC3CCCCC3)CC[C@H]2C)n1
Summary of the method: as §1

encorafenib = compound: COC(=O)N[C@@H](C)CNc1nccc(-c2cn(C(C)C)nc2-c2cc(Cl)cc(NS(C)(=O)=O)c2F)n1 [encorafenib]
Summary of the method: as §1

[3] = compound: COC(=O)[C@H](CCSC)NC(=O)C1=C(C=C(C=C1)NC[C@H](CS)N)C2=CC=CC=C2
Summary of the method: as §1

Measured: log2 fold change

RPS13 (UniProt P62277)
inactive: saracatinib -0.149 | sotrastaurin 0 | alvocidib 0.287 | Tubastatin A 0.106 | [1] 0.097 | defactinib 0.339 | rucaparib 0.261 | [2] 0.111 | encorafenib 0.137 | [3] 0.031

SH3GL1 (UniProt Q99961)
Chain of UniProt Q99961 (Q99961 whole entry, looked up): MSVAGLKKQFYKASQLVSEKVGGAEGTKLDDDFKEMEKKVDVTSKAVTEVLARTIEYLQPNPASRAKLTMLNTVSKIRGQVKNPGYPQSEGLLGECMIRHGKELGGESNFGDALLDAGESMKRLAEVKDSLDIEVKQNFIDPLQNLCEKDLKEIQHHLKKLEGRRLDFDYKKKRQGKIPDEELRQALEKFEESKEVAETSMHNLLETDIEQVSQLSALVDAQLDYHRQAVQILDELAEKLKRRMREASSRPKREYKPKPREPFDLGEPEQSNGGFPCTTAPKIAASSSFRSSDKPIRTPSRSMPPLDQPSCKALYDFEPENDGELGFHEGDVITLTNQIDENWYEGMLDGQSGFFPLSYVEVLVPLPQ
inactive: saracatinib -0.157 | sotrastaurin -0.163 | alvocidib -0.118 | Tubastatin A 0.092 | [1] -0.035 | defactinib -0.116 | rucaparib 0.022 | [2] 0.054 | encorafenib 0.062 | [3] -0.043

RPA1 (UniProt P27694)
inactive: saracatinib -0.007 | sotrastaurin -0.016 | alvocidib -0.031 | Tubastatin A 0.039 | [1] 0.012 | defactinib -0.076 | rucaparib 0.027 | [2] -0.01 | encorafenib 0.076 | [3] -0.021

SCPEP1 (UniProt Q9HB40)
inactive: saracatinib -0.029 | sotrastaurin 0.031 | alvocidib -0.009 | Tubastatin A -0.012 | [1] 0.021 | defactinib 0.005 | rucaparib 0.064 | [2] -0.022 | encorafenib -0.025 | [3] -0.004

RBM25 (UniProt P49756)
inactive: saracatinib -0.025 | sotrastaurin -0.109 | alvocidib -0.133 | Tubastatin A 0.058 | [1] -0.164 | rucaparib 0.03 | [2] -0.091 | encorafenib -0.094 | [3] 0.014
active: defactinib -0.24

SCCPDH (UniProt Q8NBX0)
Chain of UniProt Q8NBX0 (Q8NBX0 whole entry, looked up): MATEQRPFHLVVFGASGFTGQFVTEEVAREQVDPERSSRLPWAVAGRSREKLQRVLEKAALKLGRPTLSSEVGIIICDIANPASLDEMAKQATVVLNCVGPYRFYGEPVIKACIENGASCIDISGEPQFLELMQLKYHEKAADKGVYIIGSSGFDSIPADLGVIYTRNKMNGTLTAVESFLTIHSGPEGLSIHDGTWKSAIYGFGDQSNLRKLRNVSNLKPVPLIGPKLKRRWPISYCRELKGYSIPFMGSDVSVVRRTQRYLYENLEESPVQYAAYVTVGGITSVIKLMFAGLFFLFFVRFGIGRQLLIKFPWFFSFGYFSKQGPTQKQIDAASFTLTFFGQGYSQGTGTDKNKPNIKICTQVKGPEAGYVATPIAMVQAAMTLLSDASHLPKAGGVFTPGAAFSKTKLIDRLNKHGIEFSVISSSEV
inactive: saracatinib -0.063 | sotrastaurin 0.1 | alvocidib -0.057 | Tubastatin A -0.078 | [1] 0.206 | defactinib 0.121 | rucaparib -0.081 | [2] 0.183 | encorafenib -0.041 | [3] 0.002

RANBP2 (UniProt P49792)
Chain of UniProt P49792 (P49792 whole entry, looked up): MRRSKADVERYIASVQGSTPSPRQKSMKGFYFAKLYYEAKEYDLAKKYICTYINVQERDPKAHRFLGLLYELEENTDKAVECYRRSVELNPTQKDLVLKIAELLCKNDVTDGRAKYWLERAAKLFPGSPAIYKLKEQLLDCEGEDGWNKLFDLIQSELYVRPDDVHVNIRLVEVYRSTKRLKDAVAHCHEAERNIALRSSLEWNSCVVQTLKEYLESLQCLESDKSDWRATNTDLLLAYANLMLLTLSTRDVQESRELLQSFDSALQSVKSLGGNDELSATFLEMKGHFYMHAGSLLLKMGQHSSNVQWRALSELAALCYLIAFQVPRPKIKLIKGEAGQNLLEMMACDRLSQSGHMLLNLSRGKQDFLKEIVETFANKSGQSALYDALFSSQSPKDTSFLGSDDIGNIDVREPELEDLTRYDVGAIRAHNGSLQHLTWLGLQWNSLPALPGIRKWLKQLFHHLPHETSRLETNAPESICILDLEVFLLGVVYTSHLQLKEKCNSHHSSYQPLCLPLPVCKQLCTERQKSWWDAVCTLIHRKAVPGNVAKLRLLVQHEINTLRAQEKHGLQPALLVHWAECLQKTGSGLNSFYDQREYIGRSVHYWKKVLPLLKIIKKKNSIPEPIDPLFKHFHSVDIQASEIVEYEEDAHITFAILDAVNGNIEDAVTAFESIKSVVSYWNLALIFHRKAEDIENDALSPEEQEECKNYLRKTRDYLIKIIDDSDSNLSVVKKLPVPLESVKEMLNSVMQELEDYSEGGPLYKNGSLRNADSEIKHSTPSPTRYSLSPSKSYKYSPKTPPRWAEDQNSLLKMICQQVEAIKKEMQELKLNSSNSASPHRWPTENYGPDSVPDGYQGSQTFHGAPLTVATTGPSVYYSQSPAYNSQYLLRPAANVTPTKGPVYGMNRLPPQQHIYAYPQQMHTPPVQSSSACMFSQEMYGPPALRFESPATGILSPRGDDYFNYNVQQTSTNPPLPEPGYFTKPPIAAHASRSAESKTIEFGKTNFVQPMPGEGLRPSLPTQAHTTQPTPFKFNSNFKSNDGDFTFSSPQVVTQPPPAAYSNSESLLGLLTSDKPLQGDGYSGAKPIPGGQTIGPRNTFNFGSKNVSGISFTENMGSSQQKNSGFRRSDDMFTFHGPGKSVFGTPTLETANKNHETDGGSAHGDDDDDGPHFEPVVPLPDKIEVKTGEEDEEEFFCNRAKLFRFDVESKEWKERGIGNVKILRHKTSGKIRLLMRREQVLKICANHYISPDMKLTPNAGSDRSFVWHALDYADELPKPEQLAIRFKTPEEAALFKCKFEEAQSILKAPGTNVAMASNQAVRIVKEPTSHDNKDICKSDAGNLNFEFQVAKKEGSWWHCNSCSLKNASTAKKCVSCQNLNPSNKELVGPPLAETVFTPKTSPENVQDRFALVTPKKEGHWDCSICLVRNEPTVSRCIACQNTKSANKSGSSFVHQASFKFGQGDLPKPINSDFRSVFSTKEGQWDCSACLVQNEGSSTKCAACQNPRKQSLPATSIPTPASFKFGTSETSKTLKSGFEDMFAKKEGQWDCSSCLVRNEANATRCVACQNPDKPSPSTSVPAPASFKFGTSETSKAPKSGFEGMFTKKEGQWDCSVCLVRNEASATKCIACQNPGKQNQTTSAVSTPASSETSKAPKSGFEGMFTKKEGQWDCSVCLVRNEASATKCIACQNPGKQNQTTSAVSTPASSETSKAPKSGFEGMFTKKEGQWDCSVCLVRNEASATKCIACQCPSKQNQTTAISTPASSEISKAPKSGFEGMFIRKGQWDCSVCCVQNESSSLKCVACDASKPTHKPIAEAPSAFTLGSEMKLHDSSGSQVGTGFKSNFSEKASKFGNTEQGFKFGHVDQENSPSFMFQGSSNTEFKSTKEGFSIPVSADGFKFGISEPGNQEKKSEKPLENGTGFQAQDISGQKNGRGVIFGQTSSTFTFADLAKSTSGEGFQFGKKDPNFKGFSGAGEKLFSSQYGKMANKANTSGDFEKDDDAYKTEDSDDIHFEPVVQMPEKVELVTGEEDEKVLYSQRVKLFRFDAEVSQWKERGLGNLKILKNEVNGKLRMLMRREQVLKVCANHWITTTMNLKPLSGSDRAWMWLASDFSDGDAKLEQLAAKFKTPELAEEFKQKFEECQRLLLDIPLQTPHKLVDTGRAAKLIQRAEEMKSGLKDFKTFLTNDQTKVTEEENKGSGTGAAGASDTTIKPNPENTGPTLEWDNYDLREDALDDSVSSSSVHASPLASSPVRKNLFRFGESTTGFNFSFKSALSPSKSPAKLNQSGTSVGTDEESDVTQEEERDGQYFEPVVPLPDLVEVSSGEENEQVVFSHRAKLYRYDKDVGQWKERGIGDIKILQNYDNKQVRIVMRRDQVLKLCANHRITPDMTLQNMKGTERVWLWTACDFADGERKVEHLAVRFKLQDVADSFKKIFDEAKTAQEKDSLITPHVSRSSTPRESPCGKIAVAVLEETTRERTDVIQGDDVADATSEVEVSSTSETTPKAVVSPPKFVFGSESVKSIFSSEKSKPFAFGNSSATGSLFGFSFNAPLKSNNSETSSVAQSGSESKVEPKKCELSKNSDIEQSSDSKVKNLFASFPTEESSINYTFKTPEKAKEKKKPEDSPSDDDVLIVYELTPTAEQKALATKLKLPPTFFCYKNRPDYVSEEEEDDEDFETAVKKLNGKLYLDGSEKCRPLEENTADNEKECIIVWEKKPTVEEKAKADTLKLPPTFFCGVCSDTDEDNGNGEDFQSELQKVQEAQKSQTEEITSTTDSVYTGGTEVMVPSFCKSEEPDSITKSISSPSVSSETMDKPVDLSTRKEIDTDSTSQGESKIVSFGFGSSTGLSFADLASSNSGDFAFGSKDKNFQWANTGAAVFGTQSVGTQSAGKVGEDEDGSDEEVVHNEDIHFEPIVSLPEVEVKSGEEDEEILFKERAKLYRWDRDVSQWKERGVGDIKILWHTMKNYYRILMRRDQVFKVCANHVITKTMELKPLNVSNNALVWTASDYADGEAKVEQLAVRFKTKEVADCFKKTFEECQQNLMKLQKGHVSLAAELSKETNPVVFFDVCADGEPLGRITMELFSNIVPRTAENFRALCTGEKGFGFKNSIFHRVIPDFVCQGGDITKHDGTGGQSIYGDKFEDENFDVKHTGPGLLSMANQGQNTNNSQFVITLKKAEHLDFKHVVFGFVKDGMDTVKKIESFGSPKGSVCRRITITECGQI
inactive: saracatinib -0.011 | sotrastaurin -0.06 | alvocidib -0.079 | Tubastatin A -0.016 | [1] 0.886 | defactinib -0.009 | rucaparib -0.028 | [2] -0.016 | encorafenib -0.045 | [3] -0.03

RB1 (UniProt P06400)
active: alvocidib -0.885
inactive: saracatinib 0.026 | sotrastaurin -0.038 | Tubastatin A 0.061 | [1] 0.026 | defactinib -0.176 | rucaparib -0.195 | [2] 0.016 | encorafenib 0.006 | [3] 0.019

SCAMP2 (UniProt H3BUB6)
inactive: saracatinib -0.149 | sotrastaurin 0.171 | alvocidib 0.253 | Tubastatin A -0.056 | [1] -0.043 | defactinib 0.088 | rucaparib 0.072 | [2] -0.155 | encorafenib -0.311 | [3] 0.096

SACM1L (UniProt Q9NTJ5)
inactive: saracatinib 0.004 | sotrastaurin 0.003 | alvocidib -0.098 | Tubastatin A -0.026 | [1] 0.042 | defactinib -0.08 | rucaparib -0.062 | [2] 0.007 | encorafenib 0.034 | [3] -0.046

RPS15 (UniProt P62841)
inactive: saracatinib -0.02 | sotrastaurin 0.07 | alvocidib 0.325 | Tubastatin A 0.087 | [1] 0.04 | defactinib 0.233 | rucaparib 0.226 | [2] 0.061 | encorafenib 0.028 | [3] 0.06

RAF1 isoform 2 (UniProt P04049)
Chain of UniProt P04049 (P04049 whole entry, looked up): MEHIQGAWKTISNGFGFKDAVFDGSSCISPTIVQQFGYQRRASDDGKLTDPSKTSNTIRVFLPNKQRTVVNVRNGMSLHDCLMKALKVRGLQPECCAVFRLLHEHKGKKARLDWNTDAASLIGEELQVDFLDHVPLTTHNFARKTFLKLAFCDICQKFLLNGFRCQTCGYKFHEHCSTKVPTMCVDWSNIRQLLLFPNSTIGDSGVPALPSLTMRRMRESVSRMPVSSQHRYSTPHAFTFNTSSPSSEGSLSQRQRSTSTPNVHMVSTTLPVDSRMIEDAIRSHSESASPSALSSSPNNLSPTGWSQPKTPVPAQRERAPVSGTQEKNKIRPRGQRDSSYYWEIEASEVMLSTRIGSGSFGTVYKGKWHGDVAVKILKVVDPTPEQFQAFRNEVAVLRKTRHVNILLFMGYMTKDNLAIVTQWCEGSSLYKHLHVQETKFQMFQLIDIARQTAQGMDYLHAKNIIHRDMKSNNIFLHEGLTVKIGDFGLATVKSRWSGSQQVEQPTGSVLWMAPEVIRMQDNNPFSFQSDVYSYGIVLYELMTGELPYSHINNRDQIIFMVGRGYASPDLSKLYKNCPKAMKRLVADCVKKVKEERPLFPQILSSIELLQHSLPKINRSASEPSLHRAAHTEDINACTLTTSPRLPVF
inactive: saracatinib -0.029 | sotrastaurin -0.167 | alvocidib -0.105 | Tubastatin A -0.036 | [1] 0.078 | defactinib -0.075 | rucaparib 0.125 | [2] 0.176 | [3] -0.069
active: encorafenib 0.737

SAAL1 (UniProt Q96ER3)
inactive: saracatinib 0.001 | sotrastaurin -0.044 | Tubastatin A -0.089 | [1] 0.042 | defactinib 0.203 | rucaparib 0.031 | [2] -0.069 | encorafenib 0.017 | [3] -0.031
active: alvocidib 0.355

RPS12 (UniProt P25398)
inactive: saracatinib -0.014 | sotrastaurin -0.023 | alvocidib 0.123 | Tubastatin A 0.017 | [1] 0.049 | defactinib 0.092 | rucaparib 0.12 | [2] -0.008 | encorafenib 0.02 | [3] 0.015

SH2D1B (UniProt O14796)
Chain of UniProt O14796 (O14796 whole entry, looked up): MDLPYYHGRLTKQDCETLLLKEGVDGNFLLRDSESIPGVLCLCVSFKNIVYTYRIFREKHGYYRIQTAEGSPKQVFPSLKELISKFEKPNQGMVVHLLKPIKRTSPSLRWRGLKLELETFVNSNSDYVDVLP
inactive: sotrastaurin 0.05 | alvocidib -0.029 | Tubastatin A -0.046 | [1] -0.214 | defactinib -0.06 | rucaparib 0.045 | [2] -0.026 | encorafenib 0.295 | [3] 0.242
active: saracatinib -1

RECQL (UniProt P46063)
inactive: saracatinib 0.053 | sotrastaurin -0.012 | alvocidib -0.073 | Tubastatin A 0.021 | [1] 0.061 | defactinib -0.071 | rucaparib -0.002 | [2] -0.013 | encorafenib 0.026 | [3] -0.026

SLBP (UniProt Q14493)
Chain of UniProt Q14493 (Q14493 whole entry, looked up): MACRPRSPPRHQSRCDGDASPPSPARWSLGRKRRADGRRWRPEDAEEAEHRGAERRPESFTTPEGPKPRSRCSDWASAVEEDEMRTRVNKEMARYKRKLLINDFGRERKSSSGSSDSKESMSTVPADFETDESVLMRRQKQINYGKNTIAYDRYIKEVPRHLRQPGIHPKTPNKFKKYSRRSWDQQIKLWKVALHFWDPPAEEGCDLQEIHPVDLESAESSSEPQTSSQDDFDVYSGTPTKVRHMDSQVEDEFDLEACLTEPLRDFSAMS
inactive: saracatinib -0.083 | sotrastaurin -0.077 | alvocidib -0.091 | Tubastatin A 0.117 | [1] 0.113 | defactinib -0.128 | rucaparib -0.158 | [2] 0.02 | encorafenib 0.113 | [3] 0

RETREG3 (UniProt Q86VR2)
inactive: saracatinib 0.164 | sotrastaurin 0.035 | alvocidib -0.023 | Tubastatin A 0.022 | [1] 0.011 | defactinib -0.015 | rucaparib 0.004 | [2] -0.011 | encorafenib -0.018 | [3] 0.032

RPS20 isoform 2 (UniProt P60866)
inactive: saracatinib -0.1 | sotrastaurin 0.019 | alvocidib 0.196 | Tubastatin A 0.054 | [1] 0.066 | defactinib 0.216 | rucaparib 0.093 | [2] -0.009 | encorafenib 0.041 | [3] 0.001

RDH10 (UniProt Q8IZV5)
inactive: saracatinib 0.005 | sotrastaurin 0.016 | alvocidib -0.043 | Tubastatin A 0.04 | [1] 0.068 | defactinib -0.002 | rucaparib -0.034 | [2] 0.072 | encorafenib -0.011 | [3] -0.063

RPS4X (UniProt P62701)
inactive: saracatinib -0.164 | sotrastaurin -0.017 | alvocidib 0.247 | Tubastatin A 0.123 | [1] 0.063 | defactinib 0.302 | rucaparib 0.185 | [2] 0.089 | encorafenib 0.08 | [3] 0.014

RALA (UniProt P11233)
inactive: sotrastaurin 0.05 | alvocidib 0.013 | Tubastatin A -0.008 | [1] -0.045 | defactinib 0.017 | rucaparib 0.002 | [2] 0.086 | encorafenib 0.033 | [3] 0.004
active: saracatinib 0.203

RPS6KA2 isoform 2 (UniProt Q15349)
active: [1] -0.422
inactive: saracatinib 0 | sotrastaurin -0.049 | alvocidib -0.019 | Tubastatin A -0.01 | defactinib -0.209 | rucaparib -0.049 | [2] -0.08 | encorafenib 0.014 | [3] -0.009

ROR2 (UniProt Q01974)
inactive: saracatinib 0.034 | sotrastaurin -0.071 | alvocidib -0.06 | Tubastatin A -0.025 | [1] -0.023 | defactinib -0.107 | rucaparib -0.012 | [2] 0.084 | encorafenib 0.03 | [3] -0.121

RCN3 (UniProt Q96D15)
inactive: saracatinib 0.033 | sotrastaurin 0.107 | alvocidib -0.133 | Tubastatin A 0.153 | [1] -0.076 | defactinib 0.096 | rucaparib 0.038 | [2] -0.309 | encorafenib 0.054 | [3] 0.087

SETD3 (UniProt Q86TU7)
inactive: saracatinib 0.008 | sotrastaurin 0.012 | alvocidib -0.071 | Tubastatin A -0.056 | [1] 0.014 | defactinib -0.004 | rucaparib 0.022 | [2] 0.032 | encorafenib -0.009 | [3] 0

RAC1 (UniProt P63000)
inactive: saracatinib 0.097 | sotrastaurin -0.041 | alvocidib -0.031 | Tubastatin A 0.057 | [1] -0.009 | defactinib -0.012 | rucaparib 0.075 | [2] 0.043 | encorafenib -0.064 | [3] -0.037

RRS1 (UniProt Q15050)
inactive: saracatinib -0.079 | sotrastaurin -0.001 | alvocidib 0.302 | Tubastatin A 0.071 | [1] 0.009 | defactinib 0.688 | rucaparib 0.488 | [2] 0.109 | encorafenib 0.166 | [3] 0.047

RPL38 (UniProt P63173)
inactive: saracatinib -0.018 | sotrastaurin 0.01 | alvocidib 0.088 | Tubastatin A 0.014 | [1] 0.027 | defactinib 0.126 | rucaparib 0.093 | [2] 0.044 | encorafenib 0.003 | [3] 0.037

RBM8A (UniProt Q9Y5S9)
inactive: saracatinib 0.011 | sotrastaurin -0.002 | alvocidib 0.188 | Tubastatin A 0.045 | [1] -0.032 | defactinib 0.075 | rucaparib -0.043 | [2] -0.006 | encorafenib 0.025 | [3] 0.012
